13 molecules from PubChem BioAssay (NCATS) can be followed below.

Each structure is given as a SMILES string. Inconclusive results are not listed. Calls of active or inactive are those of the source. Calls come from the whole dose curve; as a rule, active = well fitted curve in the direction sought with a large enough effect; inconclusive = small, poorly fitted or top-dose-only effect, or another doubt; inactive = no such curve, though single readings can be large; an effect the other way counts as inactive or inconclusive.

Assay [1] can be described thus: Quantitative High-Throughput drug screen in 47 multiple myeloma cell lines against the NCATS MIPE library collection: KMM1_JCRB cell viability assay (AID 1918960). Note: nearly all actives have a fitted effect of over 30% in size. Put shortly: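 CellTiter-Glo luminescence after 48 h exposure gives viability, scaled between DMSO-only (100%) and media-only (0%) controls. Library compounds are pinned onto 500 myeloma cells per well, incubated at 37C with 5% CO2.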

The nature of assay [2]: Quantitative High-Throughput drug screen in 47 multiple myeloma cell lines against the NCATS MIPE library collection: KHM11_PLB cell viability assay (AID 1918962). Note: nearly all actives have a fitted effect of over 35% in size. The method in brief:
(§1)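 Myeloma cells (500 per well) were exposed to MIPE 4.0 compounds by pin transfer and incubated 48 hours at 37C, 5% CO2. Viability was read as ATP by CellTiter-Glo luminescence, normalised to DMSO (100%) and media-only (0%) wells.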

Assay [3] in a line: Quantitative High-Throughput drug screen in 47 multiple myeloma cell lines against the NCATS MIPE library collection: H1112_PLB cell viability assay (AID 1918967; note: nearly all actives have a fitted effect of over 30% in size). Put shortly: (§2)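 Approved and investigational drugs from MIPE 4.0 were added by pin tool to 500 cells per well. After 48 hours at 37C, ATP-based CellTiter-Glo luminescence indicated remaining viability.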
Assay [4] can be described thus: Quantitative High-Throughput drug screen in 47 multiple myeloma cell lines against the NCATS MIPE library collection: Karpas25_ECACC cell viability assay (AID 1918968; note: nearly all actives have a fitted effect of over 35% in size). Put shortly:
as §2

A short description of assay [5]: Quantitative High-Throughput drug screen in 47 multiple myeloma cell lines against the NCATS MIPE library collection: KMS20_JCRB cell viability assay (AID 1918973). Note: nearly all actives have a fitted effect of over 45% in size. Put shortly: as §2
Assay [6] in a line: Quantitative High-Throughput drug screen in 47 multiple myeloma cell lines against the NCATS MIPE library collection: KMS21BM_JCRB cell viability assay (AID 1918974). The conditions noted are these: ATP luminescence, 48 h; viability: at 45.8 µM (top of the series). Put shortly:
as §2

Assay [7] can be described thus: Quantitative High-Throughput drug screen in 47 multiple myeloma cell lines against the NCATS MIPE library collection: KMS26_JCRB cell viability assay (AID 1918975). Note: nearly all actives have a fitted effect of over 45% in size. The method in brief: (§3)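 qHTS of the MIPE 4.0 collection: 500 myeloma cells/well, 48 h drug exposure at 37C in 5% CO2, then CellTiter-Glo for 5 min at room temperature before luminescence reading.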
Assay [8] is described as follows: Quantitative High-Throughput drug screen in 47 multiple myeloma cell lines against the NCATS MIPE library collection: MMM1_PLB cell viability assay (AID 1918976). Note: nearly all actives have a fitted effect of over 35% in size. The method in brief: (§4)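 ATP-based CellTiter-Glo luminescence after 48 h drug exposure (37 °C, 5% CO2) of 500 myeloma cells per well. DMSO-only wells set 100% viability, media-only wells 0%; MIPE 4.0 library added by pin tool.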

The nature of assay [9]: Quantitative High-Throughput drug screen in 47 multiple myeloma cell lines against the NCATS MIPE library collection: NCIH929_DSMZ cell viability assay (AID 1918978). Note: nearly all actives have a fitted effect of over 35% in size. The method in brief: as §4
A short description of assay [10]: Quantitative High-Throughput drug screen in 47 multiple myeloma cell lines against the NCATS MIPE library collection: JIM1_ECACC cell viability assay (AID 1918964). The method in brief: as §2
Assay [11] in a line: Quantitative High-Throughput drug screen in 47 multiple myeloma cell lines against the NCATS MIPE library collection: INA6_PLB cell viability assay (AID 1918965; note: nearly all actives have a fitted effect of over 55% in size). Put shortly: (§5)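 CellTiter-Glo ATP luminescence gave viability after 48 h compound treatment at 37C of 500 multiple myeloma cells per well. Normalisation used DMSO-only wells as 100% and media-only wells as 0% viability; primary qHTS of approved and investigational drugs.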

The nature of assay [12]: Quantitative High-Throughput drug screen in 47 multiple myeloma cell lines against the NCATS MIPE library collection: KMS27_JCRB cell viability assay (AID 1918970). Note: nearly all actives have a fitted effect of over 30% in size. The conditions noted are these: KMS27 myeloma cells, CellTiter-Glo ATP viability, 48 h; viability (% of DMSO): at 45.8 µM (top of the series). The method in brief: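 ATP-based viability (CellTiter-Glo luminescence) is measured in cells treated 48 h with approved and investigational drugs at 37 °C. Controls are DMSO-only wells for full viability and media-only wells for none.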
(In general: In ATP-based viability assays light output follows the ATP content of the culture.)

A short description of assay [13]: Quantitative High-Throughput drug screen in 47 multiple myeloma cell lines against the NCATS MIPE library collection: KMS12BM_JCRB cell viability assay (AID 1918971). Note: nearly all actives have a fitted effect of over 35% in size. The method in brief: as §3
Assay [14] is described as follows: Quantitative High-Throughput drug screen in 47 multiple myeloma cell lines against the NCATS MIPE library collection: KMS12PE_JCRB cell viability assay (AID 1918972). Note: nearly all actives have a fitted effect of over 30% in size. The method in brief: as §5
The nature of assay [15]: Quantitative High-Throughput drug screen in 47 multiple myeloma cell lines against the NCATS MIPE library collection: Karpas620_DSMZ cell viability assay (AID 1918959). Note: nearly all actives have a fitted effect of over 30% in size. Put shortly: as §1
Assay [16] can be described thus: Quantitative High-Throughput drug screen in 47 multiple myeloma cell lines against the NCATS MIPE library collection: JJN3_DSMZ cell viability assay (AID 1918966; note: nearly all actives have a fitted effect of over 50% in size). Put shortly: as §2
Assay [17] is described as follows: Quantitative High-Throughput drug screen in 47 multiple myeloma cell lines against the NCATS MIPE library collection: OCIMY1_PLB cell viability assay (AID 1918979). Note: nearly all actives have a fitted effect of over 35% in size. The method in brief: as §4
Assay [18] can be described thus: Quantitative High-Throughput drug screen in 47 multiple myeloma cell lines against the NCATS MIPE library collection: Karpas417_ECACC cell viability assay (AID 1918961). The following applies: Karpas417 myeloma viability, CellTiter-Glo ATP luminescence, 48 h; viability (% of DMSO): at 45.8 µM (top of the series). Put shortly: as §5
Assay [19] in a line: Quantitative High-Throughput drug screen in 47 multiple myeloma cell lines against the NCATS MIPE library collection: JIM3_ECACC cell viability assay (AID 1918963; note: nearly all actives have a fitted effect of over 35% in size). The method in brief:
as §1

The nature of assay [20]: Quantitative High-Throughput drug screen in 47 multiple myeloma cell lines against the NCATS MIPE library collection: MOLP8_DSMZ cell viability assay (AID 1918977). Note: nearly all actives have a fitted effect of over 45% in size. The method in brief: as §4
Potency is the fitted concentration of half-maximal effect.

In the case of `c1coc(CNc2ncnc3nc[nH]c23)c1`, the Potency entry in [1], in [2], in assay [3], in assay [4], in assay [5] and in [6] was “inactive” each time. In addition, the Potency result in assay [7] and in [9] was “inactive” each time. For the same molecule, in assay [8], the Potency is 1.87 µM (active).

On to `O=c1[nH]c(=O)n([C@H]2C[C@@H](O)[C@@H](CO)O2)cc1F`, for which the Potency in [1] is 1.66 µM (active); in assay [10] it was 18.7 µM (active); in [11] it was 1.32 µM (active); in [3], 4.69 µM (active); in [12], 9.35 µM (active); in [13], 20.9 µM (active). Besides, the Potency in assay [14] was 7.43 µM (active); in assay [8] it was 18.7 µM (active).

With `Cc1cc(C(=O)NOCCO)c(Nc2ccc(I)cc2F)n(C)c1=O`, the Potency is 0.0059 µM (active) in [15], 4.69 µM (active) in assay [16] and 0.0074 µM (active) in [9]. For the same molecule, the Potency result in assay [10], in [7] and in [17] was “inactive” throughout.

For the molecule `CCc1c(O)cc(O)c(C(=O)c2ccc(OCCN3CCOCC3)c(OC)c2)c1CC(=O)N(CCOC)CCOC`, the Potency in assay [1] was 0.935 µM (active); in [2] it was 0.469 µM (active); in assay [19], 0.833 µM (active); in assay [11] it was 0.59 µM (active); in assay [16] it was 0.935 µM (active); in assay [3], 14.8 µM (active). The Potency in [4] was 0.526 µM (active); in assay [13], 1.05 µM (active); in assay [5] it was 0.526 µM (active); in assay [7] it was 0.833 µM (active); in assay [8], 1.48 µM (active); in assay [20] it was 0.662 µM (active). For the same molecule, the values for the Potency in assay [9] and in assay [17] were 1.05 µM (active) and 16.6 µM (active), respectively. The Potency entry in assay [18] is “inactive”.

Take `N#Cc1c(NC(=O)c2cccc3ccccc23)sc2c1CCCC2`: the Potency in [1] was 0.296 µM (active); in assay [19] it was 0.209 µM (active); in [10] it was 0.187 µM (active); in assay [11], 0.296 µM (active); in assay [3], 0.418 µM (active); in [4], 0.743 µM (active). For the same molecule, the Potency in assay [13] was 0.526 µM (active); in [14], 0.332 µM (active); in assay [6], 0.526 µM (active); in assay [7], 3.32 µM (active); in assay [8] it was 5.26 µM (active); in assay [9] it was 2.35 µM (active).

As for `COC(=O)C1C2CC3c4[nH]c5cc(OC)ccc5c4CCN3CC2CC(OC(=O)c2cc(OC)c(OC)c(OC)c2)C1OC` (stereo not given), the Potency is 23.5 µM (active) in [15]; 26.4 µM (active) in [19]; 16.6 µM (active) in assay [3]; 23.5 µM (active) in assay [4]; 18.7 µM (active) in assay [14]; 20.9 µM (active) in assay [8].

For the molecule `CCOC(=O)C1=C(C)NC(=S)NC1c1cccc(O)c1` (stereo not given), the Potency in assay [1] is 0.469 µM (active); in [19], 0.0372 µM (active); in assay [10], 0.296 µM (active); in assay [4] it was 0.0296 µM (active); in [13] it was 0.0662 µM (active); in assay [14], 0.372 µM (active). For the same molecule, the Potency in assay [20] and in assay [9] was 0.0372 µM (active) in each case.

In the case of `C[C@@H](Oc1ccc2[nH]nc(C=Cc3cnn(CCO)c3)c2c1)c1c(Cl)cncc1Cl`, the Potency entry in assay [1], in assay [18], in assay [10], in assay [12] and in [14] was “inactive” each time. In addition, the Potency is 1.87 µM (active) in assay [2]; 0.372 µM (active) in assay [19]; 0.0935 µM (active) in [11]; 8.33 µM (active) in assay [16]; 6.62 µM (active) in assay [3]; 0.743 µM (active) in [4]. Besides, the Potency in [13] was 23.5 µM (active); in [5], 4.18 µM (active); in [7], 8.33 µM (active); in assay [20], 0.469 µM (active); in [9], 0.235 µM (active).

On to `CCCCCN=C(N)NN=Cc1c[nH]c2ccc(OC)cc12`, for which the Potency in assay [1] is 3.32 µM (active); in assay [19], 5.26 µM (active); in [10] it was 1.48 µM (active); in assay [11] it was 0.526 µM (active); in assay [13] it was 6.62 µM (active); in [7], 10.5 µM (active). The Potency in assay [9] is 13.2 µM (active).

With `O=C(O)C[C@H](O)C[C@H](O)C=Cc1c(C2CC2)nc2ccccc2c1-c1ccc(F)cc1`, the Potency in assay [1] is 5.9 µM (active); in assay [2] it was 7.43 µM (active); in assay [19], 14.8 µM (active); in [10], 0.935 µM (active); in assay [11] it was 4.18 µM (active); in [3], 13.2 µM (active). The Potency in [4] is 4.69 µM (active); in assay [12], 3.32 µM (active); in [14], 3.72 µM (active); in assay [8], 14.8 µM (active); in assay [20] it was 4.69 µM (active); in assay [9], 3.72 µM (active).

For `C=CC(=O)Nc1cc(NC(=O)c2ccc(C)c(NC(=O)c3ccno3)c2)cc(C(F)(F)F)c1`, the Potency in assay [15] was 8.33 µM (active); in assay [11], 16.6 µM (active); in assay [3], 18.7 µM (active); in assay [4], 14.8 µM (active); in [14], 8.33 µM (active); in assay [7], 18.7 µM (active). Moreover, the results for the Potency in [8], in assay [20] and in assay [9] were 20.9 µM (active), 18.7 µM (active) and 16.6 µM (active), respectively.

Turning to `COc1cc(OC)c(C=CS(=O)(=O)Cc2ccc(OC)c(NCC(=O)O)c2)c(OC)c1`, the Potency in assay [1] was 0.0743 µM (active); in [18], 1.18 µM (active); in assay [19], 0.209 µM (active); in assay [10], 0.0372 µM (active); in assay [11], 0.296 µM (active); in assay [16] it was 1.05 µM (active). Also, the Potency in [3] was 0.418 µM (active); in assay [4], 0.332 µM (active); in assay [12] it was 0.0743 µM (active); in [14], 0.105 µM (active); in [6], 0.0833 µM (active); in assay [7], 1.32 µM (active). For the same molecule, the Potency in assay [8] was 0.743 µM (active); in assay [20], 2.09 µM (active); in assay [9] it was 2.64 µM (active); in [17], 0.418 µM (active).

Regarding `C=C1C(=CC=C2CCC[C@]3(C)[C@@H]([C@H](C)CCCC(C)(C)O)CC[C@@H]23)C[C@@H](O)C[C@@H]1O`, the Potency is 4.69 µM (active) in assay [1]; 10.5 µM (active) in assay [2]; 5.26 µM (active) in assay [10]; 5.9 µM (active) in assay [11]; 7.43 µM (active) in [3]; 1.66 µM (active) in [12]. Moreover, the Potency is 20.9 µM (active) in assay [13]; 6.62 µM (active) in assay [14]; 18.7 µM (active) in assay [7]; 16.6 µM (active) in [20]; 3.72 µM (active) in assay [9].
